The structures appear in SMILES notation.

Experiment [1] addresses Ribosomal protein S6 kinase beta-1 (Homo sapiens) (UniProt P23443). To be noted: at 1 µM.
The target is the same in experiment [2]. The note with it: at 10 µM.
Experiment [3] deals with T1, Serine/threonine-protein kinase NLK (Homo sapiens) (UniProt Q9UBE8).
T1 sequence (whole entry): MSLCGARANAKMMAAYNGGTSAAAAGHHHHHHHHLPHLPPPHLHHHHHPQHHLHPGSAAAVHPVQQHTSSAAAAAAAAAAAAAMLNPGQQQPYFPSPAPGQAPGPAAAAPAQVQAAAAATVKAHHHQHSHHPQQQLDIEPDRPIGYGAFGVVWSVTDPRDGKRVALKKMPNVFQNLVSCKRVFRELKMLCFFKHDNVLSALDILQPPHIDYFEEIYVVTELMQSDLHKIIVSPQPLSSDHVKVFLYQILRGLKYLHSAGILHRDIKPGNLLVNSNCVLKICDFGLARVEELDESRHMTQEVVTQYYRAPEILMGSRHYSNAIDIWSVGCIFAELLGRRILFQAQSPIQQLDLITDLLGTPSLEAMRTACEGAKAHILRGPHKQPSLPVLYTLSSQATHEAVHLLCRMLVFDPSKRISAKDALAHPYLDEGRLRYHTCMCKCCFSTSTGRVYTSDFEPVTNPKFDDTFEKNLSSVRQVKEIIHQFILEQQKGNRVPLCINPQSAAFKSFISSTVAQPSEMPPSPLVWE
To be noted: at 1 µM.

Experiment [4] has as its target T1, Serine/threonine-protein kinase NLK (Homo sapiens). To be noted: at 10 µM.
Experiment [5] addresses Serine/threonine-protein kinase PAK 4 (Homo sapiens) (UniProt O96013). To be noted: at 1 µM.
For experiment [6] the target is unchanged. To be noted: at 10 µM.
In experiment [7] the target is PAS domain-containing serine/threonine-protein kinase (Homo sapiens) (UniProt Q96RG2). The note with it: at 10 µM.
Experiment [8] deals with Activated CDC42 kinase 1 (Homo sapiens) (UniProt Q07912). The note with it: at 1 µM.
Experiment [9] has the same target. To be noted: at 10 µM.
Experiment [10] concerns the target Serine/threonine-protein kinase PAK 2 (Homo sapiens) (UniProt Q13177). To be noted: at 1 µM.
Experiment [11] has the same target. The note with it: at 10 µM.
Experiment [12] deals with Serine/threonine-protein kinase PAK 5 (Homo sapiens) (UniProt Q9P286). The note with it: at 1 µM.
Experiment [13] has the same target. The note with it: at 10 µM.
Experiment [14] deals with Serine/threonine-protein kinase PAK 6 (Homo sapiens) (UniProt Q9NQU5). The note with it: at 1 µM.
For experiment [15] the target is unchanged. To be noted: at 10 µM.
The target in experiment [16] is ALK tyrosine kinase receptor (Homo sapiens) (UniProt Q9UM73). To be noted: at 1 µM.
For experiment [17], the target named is Serine/threonine-protein kinase Nek6 (Homo sapiens) (UniProt Q9HC98). The note with it: at 1 µM.
The target is the same in experiment [18]. The note with it: at 10 µM.
Experiment [19] addresses Serine/threonine-protein kinase Nek7 (Homo sapiens) (UniProt Q8TDX7). To be noted: at 10 µM.
The target is the same in experiment [20]. To be noted: at 1 µM.

Sequence of Serine/threonine-protein kinase PAK 5 (Homo sapiens) (Q9P286 whole entry, looked up): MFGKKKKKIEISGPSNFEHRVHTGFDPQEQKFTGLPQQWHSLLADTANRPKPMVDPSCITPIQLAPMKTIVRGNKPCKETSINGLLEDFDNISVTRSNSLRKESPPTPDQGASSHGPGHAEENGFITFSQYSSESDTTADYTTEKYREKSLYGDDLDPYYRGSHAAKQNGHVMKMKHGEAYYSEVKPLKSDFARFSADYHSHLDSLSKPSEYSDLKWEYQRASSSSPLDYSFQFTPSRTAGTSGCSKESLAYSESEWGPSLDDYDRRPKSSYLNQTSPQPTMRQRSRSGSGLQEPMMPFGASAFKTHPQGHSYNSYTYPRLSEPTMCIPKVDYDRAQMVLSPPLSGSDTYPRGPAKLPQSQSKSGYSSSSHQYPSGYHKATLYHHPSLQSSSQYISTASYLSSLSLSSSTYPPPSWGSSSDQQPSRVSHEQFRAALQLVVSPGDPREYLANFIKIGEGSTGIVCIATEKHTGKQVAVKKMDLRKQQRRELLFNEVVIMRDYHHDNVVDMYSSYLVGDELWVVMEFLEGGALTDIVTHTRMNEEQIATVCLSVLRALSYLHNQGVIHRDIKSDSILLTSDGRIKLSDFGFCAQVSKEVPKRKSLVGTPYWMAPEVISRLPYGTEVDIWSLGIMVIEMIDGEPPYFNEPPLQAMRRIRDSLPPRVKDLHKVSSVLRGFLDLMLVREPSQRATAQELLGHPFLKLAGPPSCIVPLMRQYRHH
Sequence of Serine/threonine-protein kinase PAK 2 (Homo sapiens) (Q13177 whole entry): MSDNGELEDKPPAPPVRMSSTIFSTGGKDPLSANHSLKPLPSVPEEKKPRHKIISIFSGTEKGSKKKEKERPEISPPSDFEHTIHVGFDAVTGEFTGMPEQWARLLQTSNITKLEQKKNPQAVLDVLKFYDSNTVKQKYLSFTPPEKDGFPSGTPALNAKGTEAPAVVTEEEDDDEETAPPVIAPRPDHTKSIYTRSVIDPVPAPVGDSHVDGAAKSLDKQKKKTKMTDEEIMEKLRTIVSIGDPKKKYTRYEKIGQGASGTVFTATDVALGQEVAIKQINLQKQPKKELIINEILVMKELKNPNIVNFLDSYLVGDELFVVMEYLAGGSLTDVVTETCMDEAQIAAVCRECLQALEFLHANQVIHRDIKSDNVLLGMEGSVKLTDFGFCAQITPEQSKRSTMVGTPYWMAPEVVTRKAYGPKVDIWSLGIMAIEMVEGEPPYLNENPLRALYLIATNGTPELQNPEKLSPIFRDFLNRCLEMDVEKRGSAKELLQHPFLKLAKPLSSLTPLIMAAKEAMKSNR
Sequence of Ribosomal protein S6 kinase beta-1 (Homo sapiens) (P23443 whole entry, looked up): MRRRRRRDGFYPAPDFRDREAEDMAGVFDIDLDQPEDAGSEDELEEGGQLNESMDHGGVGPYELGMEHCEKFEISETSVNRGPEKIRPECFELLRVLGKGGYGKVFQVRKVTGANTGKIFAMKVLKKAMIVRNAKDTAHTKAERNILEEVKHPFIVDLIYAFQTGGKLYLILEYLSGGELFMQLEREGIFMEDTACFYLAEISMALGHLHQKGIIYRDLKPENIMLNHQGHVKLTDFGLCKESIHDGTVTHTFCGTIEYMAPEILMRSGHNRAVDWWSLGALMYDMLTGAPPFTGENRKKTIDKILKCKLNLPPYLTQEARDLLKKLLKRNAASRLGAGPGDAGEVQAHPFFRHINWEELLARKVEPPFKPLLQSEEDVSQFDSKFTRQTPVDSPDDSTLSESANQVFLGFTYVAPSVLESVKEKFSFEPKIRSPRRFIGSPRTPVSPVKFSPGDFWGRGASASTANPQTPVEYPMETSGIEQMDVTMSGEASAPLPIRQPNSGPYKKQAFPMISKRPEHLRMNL
Sequence of Serine/threonine-protein kinase PAK 6 (Homo sapiens) (Q9NQU5 whole entry, looked up): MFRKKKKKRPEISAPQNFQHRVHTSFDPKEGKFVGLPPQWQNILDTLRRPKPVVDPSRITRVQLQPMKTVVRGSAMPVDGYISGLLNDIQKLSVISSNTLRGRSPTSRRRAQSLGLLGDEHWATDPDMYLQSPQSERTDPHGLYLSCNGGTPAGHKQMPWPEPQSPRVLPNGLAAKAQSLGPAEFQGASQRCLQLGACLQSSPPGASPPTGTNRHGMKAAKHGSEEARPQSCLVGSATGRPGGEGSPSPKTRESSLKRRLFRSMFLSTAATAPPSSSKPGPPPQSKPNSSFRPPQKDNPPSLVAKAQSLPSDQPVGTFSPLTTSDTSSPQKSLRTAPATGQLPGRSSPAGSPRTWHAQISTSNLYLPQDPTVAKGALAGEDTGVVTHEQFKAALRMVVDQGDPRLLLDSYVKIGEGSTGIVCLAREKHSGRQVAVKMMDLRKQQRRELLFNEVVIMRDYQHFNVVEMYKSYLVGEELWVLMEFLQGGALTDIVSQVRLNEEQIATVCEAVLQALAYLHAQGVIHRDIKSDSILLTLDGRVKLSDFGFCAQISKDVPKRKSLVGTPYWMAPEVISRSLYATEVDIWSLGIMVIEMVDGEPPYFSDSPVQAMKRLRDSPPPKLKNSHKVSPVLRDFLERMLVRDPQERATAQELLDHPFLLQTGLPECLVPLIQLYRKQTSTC
Sequence of PAS domain-containing serine/threonine-protein kinase (Homo sapiens) (Q96RG2 whole entry, the tested form may be a part): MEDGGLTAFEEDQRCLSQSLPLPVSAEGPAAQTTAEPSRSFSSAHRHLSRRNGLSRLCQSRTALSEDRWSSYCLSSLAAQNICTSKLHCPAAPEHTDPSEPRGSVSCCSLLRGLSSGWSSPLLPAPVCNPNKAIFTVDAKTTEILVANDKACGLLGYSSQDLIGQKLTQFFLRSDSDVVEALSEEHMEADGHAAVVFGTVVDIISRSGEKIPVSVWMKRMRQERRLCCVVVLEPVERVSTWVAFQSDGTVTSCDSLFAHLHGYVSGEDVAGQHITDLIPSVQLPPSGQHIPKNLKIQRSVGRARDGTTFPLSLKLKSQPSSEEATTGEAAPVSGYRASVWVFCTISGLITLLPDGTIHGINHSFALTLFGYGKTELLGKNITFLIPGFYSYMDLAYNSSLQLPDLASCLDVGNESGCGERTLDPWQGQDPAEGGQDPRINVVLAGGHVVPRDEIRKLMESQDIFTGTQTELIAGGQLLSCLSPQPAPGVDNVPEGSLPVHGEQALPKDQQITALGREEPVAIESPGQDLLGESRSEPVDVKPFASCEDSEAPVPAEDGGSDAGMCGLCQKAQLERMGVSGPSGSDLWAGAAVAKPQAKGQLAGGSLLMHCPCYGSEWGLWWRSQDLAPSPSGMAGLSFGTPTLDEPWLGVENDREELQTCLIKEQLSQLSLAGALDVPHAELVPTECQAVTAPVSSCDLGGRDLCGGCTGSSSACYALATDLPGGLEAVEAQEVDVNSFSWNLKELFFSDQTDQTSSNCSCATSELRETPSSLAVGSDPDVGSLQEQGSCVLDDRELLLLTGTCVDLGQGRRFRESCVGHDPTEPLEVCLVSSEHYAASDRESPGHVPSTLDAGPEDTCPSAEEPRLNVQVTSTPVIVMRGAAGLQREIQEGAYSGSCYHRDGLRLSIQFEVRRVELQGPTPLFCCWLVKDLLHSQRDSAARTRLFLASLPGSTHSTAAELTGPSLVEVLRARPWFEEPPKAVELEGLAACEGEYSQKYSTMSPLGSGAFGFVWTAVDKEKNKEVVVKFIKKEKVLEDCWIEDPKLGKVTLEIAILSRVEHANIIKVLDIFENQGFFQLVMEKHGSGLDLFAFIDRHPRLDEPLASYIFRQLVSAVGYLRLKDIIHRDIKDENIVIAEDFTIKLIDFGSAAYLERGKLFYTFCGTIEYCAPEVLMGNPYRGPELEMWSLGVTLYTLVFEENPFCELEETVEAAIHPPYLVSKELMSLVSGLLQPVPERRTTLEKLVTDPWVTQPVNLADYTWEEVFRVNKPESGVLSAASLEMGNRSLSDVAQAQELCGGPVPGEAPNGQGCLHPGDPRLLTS
Sequence of Serine/threonine-protein kinase Nek7 (Homo sapiens) (Q8TDX7 whole entry, looked up): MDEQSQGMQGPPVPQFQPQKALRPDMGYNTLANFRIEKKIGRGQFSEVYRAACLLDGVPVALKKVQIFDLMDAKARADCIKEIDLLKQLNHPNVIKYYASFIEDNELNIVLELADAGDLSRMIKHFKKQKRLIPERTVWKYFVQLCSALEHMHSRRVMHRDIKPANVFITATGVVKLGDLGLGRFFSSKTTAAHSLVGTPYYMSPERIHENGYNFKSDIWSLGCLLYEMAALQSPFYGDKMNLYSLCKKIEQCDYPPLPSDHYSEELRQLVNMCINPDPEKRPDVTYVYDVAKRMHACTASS
Sequence of Serine/threonine-protein kinase Nek6 (Homo sapiens) (Q9HC98 whole entry): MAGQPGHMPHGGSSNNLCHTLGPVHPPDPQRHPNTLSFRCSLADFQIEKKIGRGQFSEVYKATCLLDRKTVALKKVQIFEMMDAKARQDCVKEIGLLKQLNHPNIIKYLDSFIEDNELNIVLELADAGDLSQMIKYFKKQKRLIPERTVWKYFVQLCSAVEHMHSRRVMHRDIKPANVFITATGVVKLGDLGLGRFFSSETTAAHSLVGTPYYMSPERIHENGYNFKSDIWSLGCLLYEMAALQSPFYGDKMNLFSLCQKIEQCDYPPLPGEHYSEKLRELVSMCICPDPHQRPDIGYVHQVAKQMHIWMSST
Sequence of Serine/threonine-protein kinase PAK 4 (Homo sapiens) (O96013 whole entry, looked up): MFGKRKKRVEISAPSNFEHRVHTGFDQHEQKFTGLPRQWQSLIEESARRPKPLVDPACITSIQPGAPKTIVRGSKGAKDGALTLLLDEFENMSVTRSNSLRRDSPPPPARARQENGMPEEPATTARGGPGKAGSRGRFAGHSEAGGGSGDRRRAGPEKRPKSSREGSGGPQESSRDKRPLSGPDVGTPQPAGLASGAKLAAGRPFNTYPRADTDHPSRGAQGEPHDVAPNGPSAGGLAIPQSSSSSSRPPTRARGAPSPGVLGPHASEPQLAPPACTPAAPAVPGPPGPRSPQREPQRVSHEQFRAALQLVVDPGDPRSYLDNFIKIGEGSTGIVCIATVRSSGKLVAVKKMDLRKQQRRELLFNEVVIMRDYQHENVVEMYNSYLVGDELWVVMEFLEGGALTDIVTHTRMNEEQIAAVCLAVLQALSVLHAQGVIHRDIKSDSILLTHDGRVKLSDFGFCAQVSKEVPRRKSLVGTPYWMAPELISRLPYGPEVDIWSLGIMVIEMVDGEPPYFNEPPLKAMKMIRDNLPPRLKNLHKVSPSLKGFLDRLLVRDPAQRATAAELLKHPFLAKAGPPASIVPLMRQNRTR

As to `c1ccc(-c2cnc(Nc3ccc(OCCN4CCCC4)cc3)s2)cc1`, the residual activity in [1] worked out at 61%; in experiment [2] it was 52%; in experiment [3], 112%; in [4], 56%; in experiment [5], 105%; in [6], 76%. Moreover, the residual activity worked out at 62% in [7], 68% in experiment [8] and 16% in experiment [9].
Regarding `CSc1nc(-c2ccc(F)cc2)c(-c2ccnc(NC(C)c3ccccc3)c2)[nH]1` (configuration not stated), the residual activity in experiment [3] came to 69%; in experiment [4], 14%; in experiment [10] it was 100%; in experiment [11], 87%; in [6], 92%; in [12], 102%. For the same compound, the residual activity in experiment [13] worked out at 83%; in experiment [14], 96%; in [15], 81%; in [7] it was 64%; in experiment [8], 90%; in experiment [9], 50%. The residual activity in experiment [16] was found to be 82%.
For the compound `O=S(=O)(c1cccc2cnccc12)N1CCCNCC1`, the figures for the residual activity in experiment [2], in experiment [5] and in [6] were 25%, 106% and 101%, respectively.
For `O=S(=O)(NCCNC/C=C/c1ccc(Br)cc1)c1cccc2cnccc12`, the residual activity was determined as 13% in [1]; 5% in experiment [2]; 55% in [15]; 81% in [7]; 77% in experiment [8]; 43% in experiment [9].
For `CCOC(=O)c1c(C)[nH]c(/C=C2\C(=O)Nc3ccccc32)c1C`, the residual activity in experiment [5] turned out to be 90%; in [6], 94%; in experiment [14] it was 91%; in experiment [15], 99%; in [7], 93%; in experiment [8], 73%. Moreover, the values for the residual activity in experiment [9] and in experiment [16] were 64% and 80%, respectively.
For the compound `Fc1ccc(-c2nc3n(c2-c2ccncc2)CCS3)cc1`, the residual activity came to 92% in experiment [1]; 62% in experiment [2]; 52% in experiment [3]; 20% in experiment [4]; 87% in [8]; 79% in experiment [9]. The residual activity in [16] stood at 86%.
Turning to `CCCCc1c(-c2ccc(OC)cc2)[nH]c2nccnc12`, the residual activity in experiment [2] was 70%; in [17] it was 113% (inactive); in experiment [18], 100%; in experiment [19] it was 112% (inactive); in experiment [3], 83%; in [10], 112%. Also, the residual activity is 103% in [11]; 60% in experiment [5]; 68% in experiment [6]; 63% in experiment [12]; 64% in experiment [13]; 92% in experiment [14]. Moreover, the residual activity in experiment [15] turned out to be 60%; in experiment [8], 24%; in experiment [9] it was 5%; in experiment [16] it was 70%.
Turning to `O=C1NC(=O)C(c2cn(CCCn3ccnc3)c3ccccc23)=C1Nc1ccccc1`, the residual activity in [1] came to 23%; in experiment [2], 6%; in experiment [10], 107%; in experiment [11] it was 67%; in [6], 75%; in experiment [8], 45%. In addition, the values for the residual activity in experiment [9] and in experiment [16] were 11% and 74%, respectively.
As for `Nc1nccc(-c2c(-c3ccc(F)cc3)ncn2C2CCNCC2)n1`, the residual activity worked out at 74% in experiment [1]; 49% in experiment [2]; 34% in [3]; 9% in [4]; 39% in experiment [9].
Turning to `N#C/C(=C\c1ccc(O)c(O)c1)C(=O)NCc1ccccc1`, the residual activity was 65% in experiment [2]; 101% (inactive) in [20]; 125% (inactive) in experiment [19]; 103% in experiment [10]; 85% in [11]; 85% in experiment [13]. In addition, the residual activity in experiment [7] was 55%; in [8], 88%; in [9], 62%.
In the case of `CCN(CC)CCNC(=O)c1c(C)[nH]c(/C=C2\C(=O)Nc3ccc(Cl)cc32)c1C`, the residual activity was 24% in [1]; 4% in experiment [2]; 52% in experiment [5]; 11% in experiment [6]; 30% in experiment [12]; 8% in experiment [13]. In addition, the residual activity in experiment [14] is 73%; in experiment [15] it was 28%; in experiment [7], 49%; in [8], 25%; in experiment [9], 1%; in experiment [16], 8%.
As for `O=C1C(Cl)=C(N2C(=O)CCC2=O)C(=O)c2ccccc21`, the residual activity in [2] is 67%; in experiment [19], 96% (inactive); in experiment [3], 95%; in experiment [4] it was 88%; in [10], 101%; in [11], 98%. The residual activity in experiment [5] was 95%; in [6], 96%; in [12] it was 99%; in experiment [13] it was 84%; in experiment [15], 93%; in [7], 122%. Besides, the residual activity in [8] is 78%; in experiment [9] it was 69%; in [16], 65%.
`CC(C)N(CCC(=O)c1ccc2ccccc2c1)Cc1ccccc1`: the residual activity in experiment [1] came to 77%; in experiment [2], 53%; in experiment [11], 81%; in experiment [5], 88%; in [6], 79%; in experiment [8], 68%. Further, the values for the residual activity in experiment [9] and in [16] were 63% and 74%, respectively.
In the case of `CCCCc1c(-c2ccc(O)cc2)[nH]c2nccnc12`, the residual activity came out at 88% in experiment [1]; 54% in experiment [2]; 88% in [3]; 59% in experiment [4]; 56% in experiment [12]; 36% in experiment [13]. The residual activity is 94% in [14]; 47% in experiment [15]; 26% in experiment [8]; 6% in experiment [9]; 71% in experiment [16].
Regarding `NCCNc1ncc(C(N)=O)c(Nc2cccc(C(F)(F)F)c2)n1`, the residual activity in experiment [18] amounted to 111%; in [3], 106%; in [4] it was 81%; in experiment [5], 49%; in experiment [6] it was 9%; in [12] it was 48%. Moreover, the residual activity stood at 9% in experiment [13]; 63% in experiment [14]; 18% in [15]; 40% in experiment [7]; 70% in [8]; 16% in [9].

The values above are taken from ChEMBL document CHEMBL2218924, “A broad activity screen in support of a chemogenomic map for kinase signalling research and drug discovery” (Biochem J, 2013).
